Test in all cases: DAPPL (digital affinity profiling via proximity ligation, sequencing); 10 mM Tris-HCl pH 7.5, 50 mM NaCl, 1 mM DTT, 4% glycerol, room temperature, 30 min; GST-TFs on glutathione beads, 16-mer random dsDNA library, 0.1% formaldehyde crosslink after washing; high values mean tight binding
Holding throughout (settings): protein: recombinant; tags: N-terminal GST; dsDNA, one strand shown

The target of one experiment is T1, ERF (Homo sapiens, UniProt P50548 1-548).
T1 sequence: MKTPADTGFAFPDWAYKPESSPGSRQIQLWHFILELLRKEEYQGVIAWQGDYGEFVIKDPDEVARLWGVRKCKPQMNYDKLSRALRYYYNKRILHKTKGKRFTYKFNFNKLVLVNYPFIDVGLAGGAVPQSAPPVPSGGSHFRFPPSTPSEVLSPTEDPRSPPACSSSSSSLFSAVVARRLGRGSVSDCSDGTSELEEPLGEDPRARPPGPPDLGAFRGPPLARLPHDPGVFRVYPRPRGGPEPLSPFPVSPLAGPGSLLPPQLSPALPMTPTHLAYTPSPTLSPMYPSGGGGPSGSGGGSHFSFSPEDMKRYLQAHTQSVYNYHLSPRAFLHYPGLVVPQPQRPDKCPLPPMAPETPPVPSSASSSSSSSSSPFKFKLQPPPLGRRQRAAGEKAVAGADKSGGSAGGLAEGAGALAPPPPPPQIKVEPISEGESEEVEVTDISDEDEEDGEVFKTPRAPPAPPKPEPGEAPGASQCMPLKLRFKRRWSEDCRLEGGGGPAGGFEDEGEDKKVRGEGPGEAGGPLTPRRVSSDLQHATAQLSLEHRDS
In short, it runs like this:
(§1)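 Sequencing on an Illumina NextSeq500 followed washing, crosslinking with 0.1% formaldehyde, proximity ligation (BsaI/T4 ligase, 1 h, 37 °C) and PCR amplification of pools that had been incubated for 30 min at room temperature with 200 nmole of a random double-stranded 16-mer DNA library in Tris/NaCl/DTT/glycerol buffer. Each pool held DNA-barcoded human transcription factors, expressed in yeast as GST fusions and captured on glutathione beads, plus a tag-only sample. Binding signal is a hexamer's read frequency for a factor divided by its frequency in the tag-only sample.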

For the next experiment, the target named is T2, ETV3L (Homo sapiens, UniProt Q6ZN32 1-361).
T2 sequence: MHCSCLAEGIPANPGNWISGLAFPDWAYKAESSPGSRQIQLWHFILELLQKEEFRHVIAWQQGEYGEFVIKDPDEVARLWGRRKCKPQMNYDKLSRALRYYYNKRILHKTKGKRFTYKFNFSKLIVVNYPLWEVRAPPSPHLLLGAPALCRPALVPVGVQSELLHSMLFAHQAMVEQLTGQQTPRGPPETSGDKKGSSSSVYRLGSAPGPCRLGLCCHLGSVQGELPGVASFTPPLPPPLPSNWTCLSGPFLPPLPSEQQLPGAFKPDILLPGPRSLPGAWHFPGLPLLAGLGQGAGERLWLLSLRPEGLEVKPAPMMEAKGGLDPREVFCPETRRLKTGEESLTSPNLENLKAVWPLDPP
A digest of the protocol: as §1

A further experiment addresses T3, ETS2 (Homo sapiens, UniProt P15036 1-469).
T3 sequence: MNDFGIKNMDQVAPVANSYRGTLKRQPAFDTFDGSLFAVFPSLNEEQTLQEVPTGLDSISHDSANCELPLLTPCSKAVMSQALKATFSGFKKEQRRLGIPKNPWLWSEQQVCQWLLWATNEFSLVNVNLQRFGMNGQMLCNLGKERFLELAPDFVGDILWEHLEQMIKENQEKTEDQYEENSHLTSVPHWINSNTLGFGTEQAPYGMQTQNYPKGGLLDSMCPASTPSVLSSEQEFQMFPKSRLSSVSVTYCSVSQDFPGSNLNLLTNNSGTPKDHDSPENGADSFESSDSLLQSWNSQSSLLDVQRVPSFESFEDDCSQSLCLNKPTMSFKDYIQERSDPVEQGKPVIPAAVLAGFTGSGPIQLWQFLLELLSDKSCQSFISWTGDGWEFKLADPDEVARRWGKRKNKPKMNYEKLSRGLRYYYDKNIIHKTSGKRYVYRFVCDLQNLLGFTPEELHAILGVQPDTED
A digest of the protocol:
as §1

The next experiment has as its target T4, SPDEF (Homo sapiens, UniProt O95238 1-335).
T4 sequence: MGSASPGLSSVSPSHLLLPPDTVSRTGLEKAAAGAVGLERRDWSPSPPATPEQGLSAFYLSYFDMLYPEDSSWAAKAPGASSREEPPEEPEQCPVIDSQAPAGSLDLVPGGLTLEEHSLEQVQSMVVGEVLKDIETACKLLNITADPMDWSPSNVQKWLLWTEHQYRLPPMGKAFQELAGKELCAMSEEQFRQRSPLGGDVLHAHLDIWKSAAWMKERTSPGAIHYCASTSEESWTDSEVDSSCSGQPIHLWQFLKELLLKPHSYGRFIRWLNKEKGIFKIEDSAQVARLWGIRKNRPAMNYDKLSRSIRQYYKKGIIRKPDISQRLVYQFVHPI
In short, it runs like this:
as §1

In another experiment the target is T5, ETV7 (Homo sapiens, UniProt Q9Y603 1-341).
T5 sequence: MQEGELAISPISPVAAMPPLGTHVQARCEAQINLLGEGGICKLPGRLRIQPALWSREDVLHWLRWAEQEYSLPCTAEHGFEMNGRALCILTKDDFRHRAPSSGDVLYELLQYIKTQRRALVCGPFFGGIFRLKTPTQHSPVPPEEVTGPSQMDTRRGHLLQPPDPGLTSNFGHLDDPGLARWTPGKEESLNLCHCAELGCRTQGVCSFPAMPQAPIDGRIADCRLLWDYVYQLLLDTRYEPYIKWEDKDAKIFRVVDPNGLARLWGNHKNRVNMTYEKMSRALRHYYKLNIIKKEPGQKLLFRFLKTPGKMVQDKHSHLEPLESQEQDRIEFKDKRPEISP
In short, it runs like this: as §1

The target of the next experiment is T6, ELF5 (Homo sapiens, UniProt Q9UKW6-2 1-255).
T6 sequence: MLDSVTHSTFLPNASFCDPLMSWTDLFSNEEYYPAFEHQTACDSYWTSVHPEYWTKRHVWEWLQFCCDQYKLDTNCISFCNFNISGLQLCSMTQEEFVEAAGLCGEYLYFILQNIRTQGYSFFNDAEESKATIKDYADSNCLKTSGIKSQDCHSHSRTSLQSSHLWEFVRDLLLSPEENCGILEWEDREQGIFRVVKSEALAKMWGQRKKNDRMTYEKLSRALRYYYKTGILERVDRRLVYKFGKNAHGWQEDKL
A digest of the protocol:
as §1

The target in a further experiment is T7, ETV3 (Homo sapiens, UniProt P41162-2 1-143).
T7 sequence: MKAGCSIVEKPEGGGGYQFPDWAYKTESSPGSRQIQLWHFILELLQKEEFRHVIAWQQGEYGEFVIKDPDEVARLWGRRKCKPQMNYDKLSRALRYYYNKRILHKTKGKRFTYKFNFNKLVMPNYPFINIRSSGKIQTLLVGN
A digest of the protocol:
as §1

The target in the next experiment is ETV6 (Homo sapiens, UniProt P41212 1-452). A digest of the protocol: as §1
Sequence of ETV6 (P41212 whole entry): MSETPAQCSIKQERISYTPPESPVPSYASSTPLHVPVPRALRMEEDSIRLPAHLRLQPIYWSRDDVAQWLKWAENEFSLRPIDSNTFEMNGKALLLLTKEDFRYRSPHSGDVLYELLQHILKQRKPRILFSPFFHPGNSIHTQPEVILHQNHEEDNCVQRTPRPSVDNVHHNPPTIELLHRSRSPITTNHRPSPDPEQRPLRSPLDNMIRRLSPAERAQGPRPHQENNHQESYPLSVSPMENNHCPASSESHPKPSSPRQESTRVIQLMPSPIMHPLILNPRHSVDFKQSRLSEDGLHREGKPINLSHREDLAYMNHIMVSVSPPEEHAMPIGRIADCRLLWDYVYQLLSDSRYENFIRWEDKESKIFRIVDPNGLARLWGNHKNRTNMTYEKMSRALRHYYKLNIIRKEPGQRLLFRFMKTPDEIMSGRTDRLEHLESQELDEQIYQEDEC

GCTACC: the binding signal in the experiment with ERF is 1.31 fold enrichment (6-mer frequency, TF over GST control); with ETV3L, 1.15 fold enrichment (6-mer frequency, TF over GST control); with ETS2, 1.22 fold enrichment (6-mer frequency, TF over GST control); with SPDEF, 1.22 fold enrichment (6-mer frequency, TF over GST control); in the experiment with ETV7 it was 1.27 fold enrichment (6-mer frequency, TF over GST control); with ELF5, 1.24 fold enrichment (6-mer frequency, TF over GST control). For the same sequence, the binding signal with ETV3 was 1.24 fold enrichment (6-mer frequency, TF over GST control); in the experiment with ETV6, 1.16 fold enrichment (6-mer frequency, TF over GST control).

For GCACCC, the binding signal is 1.21 fold enrichment (6-mer frequency, TF over GST control) with ERF; 1.23 fold enrichment (6-mer frequency, TF over GST control) with ETV3L; 1.16 fold enrichment (6-mer frequency, TF over GST control) with ETS2; 1.17 fold enrichment (6-mer frequency, TF over GST control) with SPDEF; 1.12 fold enrichment (6-mer frequency, TF over GST control) in the experiment with ETV7; 1.17 fold enrichment (6-mer frequency, TF over GST control) in the experiment with ELF5. The binding signal with ETV3 was 1.24 fold enrichment (6-mer frequency, TF over GST control); with ETV6, 1.09 fold enrichment (6-mer frequency, TF over GST control).

Consider ACCTAT, for which the binding signal is 1.26 fold enrichment (6-mer frequency, TF over GST control) in the experiment with ERF; 1.16 fold enrichment (6-mer frequency, TF over GST control) with ETV3L; 1.2 fold enrichment (6-mer frequency, TF over GST control) with ETS2; 1.25 fold enrichment (6-mer frequency, TF over GST control) in the experiment with SPDEF; 1.25 fold enrichment (6-mer frequency, TF over GST control) with ETV7; 1.11 fold enrichment (6-mer frequency, TF over GST control) with ELF5. Besides, the binding signal is 1.17 fold enrichment (6-mer frequency, TF over GST control) in the experiment with ETV3 and 1.16 fold enrichment (6-mer frequency, TF over GST control) with ETV6.

For ATGGTC, the binding signal was 1.45 fold enrichment (6-mer frequency, TF over GST control) with ERF; 1.49 fold enrichment (6-mer frequency, TF over GST control) with ETV3L; 1.49 fold enrichment (6-mer frequency, TF over GST control) in the experiment with ETS2; 1.35 fold enrichment (6-mer frequency, TF over GST control) in the experiment with SPDEF; 1.29 fold enrichment (6-mer frequency, TF over GST control) in the experiment with ETV7; 1.46 fold enrichment (6-mer frequency, TF over GST control) with ELF5. Also, the binding signal in the experiment with ETV3 is 1.55 fold enrichment (6-mer frequency, TF over GST control); in the experiment with ETV6, 1.52 fold enrichment (6-mer frequency, TF over GST control).

For GTGTTC, the binding signal with ERF is 1.19 fold enrichment (6-mer frequency, TF over GST control); with ETV3L, 1.14 fold enrichment (6-mer frequency, TF over GST control); in the experiment with ETS2, 1.17 fold enrichment (6-mer frequency, TF over GST control); with SPDEF, 1.34 fold enrichment (6-mer frequency, TF over GST control); with ETV7, 1.11 fold enrichment (6-mer frequency, TF over GST control); with ELF5 it was 1.34 fold enrichment (6-mer frequency, TF over GST control). In addition, the binding signal is 1.05 fold enrichment (6-mer frequency, TF over GST control) in the experiment with ETV3 and 1.09 fold enrichment (6-mer frequency, TF over GST control) with ETV6.

Take ATTCAA: the binding signal with ERF is 1.38 fold enrichment (6-mer frequency, TF over GST control); with ETV3L, 1.34 fold enrichment (6-mer frequency, TF over GST control); with ETS2, 1.36 fold enrichment (6-mer frequency, TF over GST control); with SPDEF it was 1.31 fold enrichment (6-mer frequency, TF over GST control); with ETV7 it was 1.19 fold enrichment (6-mer frequency, TF over GST control); with ELF5, 1.24 fold enrichment (6-mer frequency, TF over GST control). Moreover, the binding signal was 1.37 fold enrichment (6-mer frequency, TF over GST control) with ETV3 and 1.33 fold enrichment (6-mer frequency, TF over GST control) with ETV6.

Consider TATCCC, for which the binding signal with ERF is 1.52 fold enrichment (6-mer frequency, TF over GST control); with ETV3L, 1.52 fold enrichment (6-mer frequency, TF over GST control); in the experiment with ETS2 it was 1.47 fold enrichment (6-mer frequency, TF over GST control); in the experiment with SPDEF it was 1.72 fold enrichment (6-mer frequency, TF over GST control); with ETV7 it was 1.53 fold enrichment (6-mer frequency, TF over GST control); with ELF5 it was 2.05 fold enrichment (6-mer frequency, TF over GST control). For the same sequence, the binding signal in the experiment with ETV3 is 1.62 fold enrichment (6-mer frequency, TF over GST control); with ETV6 it was 1.51 fold enrichment (6-mer frequency, TF over GST control).

With TACGTT, the binding signal in the experiment with ERF is 1.3 fold enrichment (6-mer frequency, TF over GST control); in the experiment with ETV3L, 1.32 fold enrichment (6-mer frequency, TF over GST control); in the experiment with ETS2, 1.21 fold enrichment (6-mer frequency, TF over GST control); with SPDEF, 1.22 fold enrichment (6-mer frequency, TF over GST control); in the experiment with ETV7, 1.34 fold enrichment (6-mer frequency, TF over GST control); with ELF5, 1.27 fold enrichment (6-mer frequency, TF over GST control). The binding signal in the experiment with ETV3 was 1.27 fold enrichment (6-mer frequency, TF over GST control); with ETV6 it was 1.38 fold enrichment (6-mer frequency, TF over GST control).

For the sequence CTCCTG, the binding signal is 1.49 fold enrichment (6-mer frequency, TF over GST control) with ERF; 1.72 fold enrichment (6-mer frequency, TF over GST control) with ETV3L; 1.86 fold enrichment (6-mer frequency, TF over GST control) in the experiment with ETS2; 1.6 fold enrichment (6-mer frequency, TF over GST control) in the experiment with SPDEF; 1.64 fold enrichment (6-mer frequency, TF over GST control) in the experiment with ETV7; 1.6 fold enrichment (6-mer frequency, TF over GST control) with ELF5. The binding signal in the experiment with ETV3 is 1.43 fold enrichment (6-mer frequency, TF over GST control); in the experiment with ETV6, 1.59 fold enrichment (6-mer frequency, TF over GST control).

Values taken from article PMC7862700, “An all-to-all approach to the identification of sequence-specific readers for epigenetic DNA modifications on cytosine”.
